Assay results reported in PubChem BioAssay AID485297 (National Center for Advancing Translational Sciences (NCATS), 2010).
The whole screen tested about 320,000 compounds, of which about 9,100 (2.8%) were called active. Roughly 3% stayed inconclusive and do not appear here. The sample as a whole holds a higher share of actives than the screen did. Unmarked numbers belong to inactive results. Calls come from the whole dose curve; as a rule, active = well fitted activation curve with a large enough effect; inconclusive = small, poorly fitted or top-dose-only effect; inactive = no such curve, though single readings can be large or run the other way.

assay: qHTS Assay for Rab9 Promoter Activators; details: Huh7 Rab9 promoter-luciferase reporter, luminescence, 24 h; series mostly up to 9.22 µM; activation, negative = inhibition: at the top concentration; note: nearly all actives have a fitted effect of over 60% in size; for activation, negative = inhibition: % of control where 0% means no effect
Method in brief: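 Quantitative HTS format; Huh7 Rab9-luciferase reporter cells (1500/well) receive compound 2 h post-plating, incubate 24 h at 37 °C, then get luciferase reagent for 10 min before luminescence reading.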
Potency is the fitted concentration of half-maximal effect.

SMILES	activation, negative = inhibition	Potency
O=C(CN(C(=O)CCC(=O)Nc1nccs1)c1ccc(F)cc1)NCc1ccc2c(c1)OCO2	2.57%	–
COCc1c(C(=O)OCC(=O)Nc2ccc(OC(F)F)cc2)oc2ccccc12	-0.02%	–
CC(OC(=O)/C=C/c1ccccc1)C(=O)NC1CCCCC1C (stereo not drawn)	-4.92%	–
COc1ccccc1C(CNC(=O)c1ccc(C)c(S(=O)(=O)N2CCCCC2)c1)N(C)C (stereo not drawn)	-2.47%	–
C[C@@H]1NC(=O)[C@@]2(C)[C@@H](c3ccccc3)[C@H]3COc4ccccc4[C@@H]3N2C1=O	6.2%	–
Cc1noc(NS(=O)(=O)c2ccc(N/C=C/C(=O)c3ccccc3)cc2)c1C	-4.95%	–
CCCC[C@]12Cc3cc(OC)c(OC)cc3C(O1)C1=C(CC3(CCCCC3)OC1=O)O2	-3.75% [at 1.84 µM]	–
COCCNc1nnc(SCC(=O)NNC(=O)c2ccco2)s1	1.51%	–
CSCCNC(=O)c1ccc2nc(Cc3ccccc3F)oc2c1	–	2.82 µM (active)
O=C(c1cc(-c2ccc(F)cc2)on1)N1CCN(c2ccc(F)cc2)CC1	-3.94%	–
CN(C)c1nc(-c2cccnc2)nc(-c2ccc(Cl)cc2)c1C#N	3.11%	–
O=C(NCC(=O)N1CCCCCCC1)c1ccccc1Cl	19.2%	–
O=C(CCNS(=O)(=O)c1ccccc1C(F)(F)F)Nc1ccncc1	-2.35%	–
CCN(CC(=O)NCCc1ccccc1)S(=O)(=O)c1ccc(C)cc1	1.84%	–
Cc1ccc(CSc2ccc(S(=O)(=O)N3CCCCC3)cn2)cc1	-3.41%	–
Cc1cccc(NC(=O)Nc2ccc(OCc3ccccc3)cc2)n1	-0.949%	–
CC(C(=O)NC1CCCC1)N1CCN(S(=O)(=O)c2ccccc2Cl)CC1 (stereo not drawn)	-5%	–
COc1ccc(C2=NN(C(=O)CSc3nnnn3C)C(c3ccco3)C2)cc1 (stereo not drawn)	-2.86%	–
Cc1ccc(NC(=O)CN2CCC(C(N)=O)CC2)cc1[N+](=O)[O-]	18.2%	–
COc1ccccc1N1CCN(CC(=O)Nc2ccnn2C2CCCC2)CC1	-1.51%	–
COCc1nnc(NC(=O)c2ccc3c(c2)OCO3)s1	–	2.82 µM (active)
O=C(Cc1ccc(F)cc1)N/N=C/c1ccc2c(c1)OCO2	–	2.82 µM (active)

SMILES	activation, negative = inhibition	Potency
O=C(CCc1ccccc1)Nc1cccc(-c2nnc(-c3ccco3)o2)c1	2.91%	–
CCOC(=O)c1c(C)[nH]c(C(=O)OCC(=O)c2ccc(OC)cc2OC)c1C	3.1%	–
CN(C)S(=O)(=O)c1cccc(NC(=O)COc2ccc3ccccc3c2)c1	-0.974%	–
COc1ccc(-n2c(-c3ccc(OC)c(OC)c3)n[nH]c2=S)cc1	0.467%	–
COc1ccc2oc(=O)c(C(=O)N3CCCc4ccccc43)cc2c1	-2.67%	–
COc1ccc2c(c1OC)C(=O)OC2Nc1nc(-c2ccccc2)cs1 (stereo not drawn)	-18.4%	–
CC(C#N)(NC(=O)CN1CCN(S(=O)(=O)c2cc(C(F)(F)F)ccc2Cl)CC1)C1CC1 (stereo not drawn)	2.72%	–
O=C(NC1CCCC1)c1cc(-c2ccccc2)on1	–	2 µM (active)
O=C(NCCC1=CCCCC1)c1ccc(Cl)c([N+](=O)[O-])c1	3.78%	–
CC(C)C(=O)Nc1c(O)c2ccccc2[nH]c1=O	-2.25%	–
CCCOC(=O)Nc1ccccc1C(N)=O	5.54%	–
O=S(=O)(NC1CC1)c1ccc(Cl)cc1	1.98%	–
CC(NS(=O)(=O)c1ccc(Cl)cc1)C(=O)Nc1ccc2c(c1)OCCO2 (stereo not drawn)	5.09%	–
Cc1cc(C(=O)COc2ccc(Br)cc2F)c(C)n1C1CC1	18.2%	–
COc1ccc(S(=O)(=O)N2CCN(C(C)C(=O)Nc3ccc(C(C)C)cc3)CC2)cc1 (stereo not drawn)	1.47%	–
C/C(=N\NS(=O)(=O)c1ccc(Br)cc1)c1cccs1	-7.45%	–
CCOc1ccc(-c2nnc(-c3ccco3)o2)cc1	–	0.355 µM (active)
O=C(Nc1ccn(Cc2ccccc2)n1)c1n[nH]c([N+](=O)[O-])c1Cl	–	0.355 µM (active)
O=C(Nc1nc(-c2cccnc2)cs1)c1ccccc1F	–	3.55 µM (active)
O=C(CN1CCN(S(=O)(=O)c2ccc(Cl)s2)CC1)N1CCCCC1	1.18%	–
CN(C)CCN=c1cc(-c2ccccc2)oc2ccc(Cl)cc12	–	2.82 µM (active)
COc1cccc2cc(C(N)=O)/c(=N\NC(=O)c3ccccc3)oc12	–	3.55 µM (active)

SMILES	activation, negative = inhibition	Potency
CC(=O)Oc1ccc2c(c1)C(=O)c1ccccc1C2=O	13.4%	–
CC(C)CNS(=O)(=O)c1ccc(C(=O)Nc2ccc3c(c2)OCO3)cc1	-4.4%	–
Cc1ccc(SCCC(=O)NCc2ccccn2)cc1	-27.2%	–
O=C(CN1C(=O)c2ccccc2S1(=O)=O)N1CCc2ccccc21	-38.7%	–
CC(=O)Nc1ccc(S(=O)(=O)N(C)c2nc3ccccc3nc2Cl)cc1	-2.81%	–
Cc1ncc(CC(=O)n2cc(C(=O)c3cc(Cl)ccc3O)cn2)s1	3%	–
Nc1ccc(-n2nncc2-c2ccco2)cc1	-10.6%	–
Cc1ccccc1NC(=O)Cc1nc(COC(=O)c2cccnc2Cl)cs1	1.11%	–
Cc1cccc(NC(=O)c2cccnc2Cl)n1	5.83%	–
C=CCn1c(C)cc(C(=O)CN2C(=O)c3ccccc3C2=O)c1C	–	0.355 µM (active)
O=C(/C=C/c1cnc2ccccc2n1)NC1CCCCCC1	–	3.16 µM (active)
Cc1ccc(NC(=O)COC(=O)CN2CCCCCC2=O)c(C)c1	-1.3%	–
CSc1nnc2ccc(-c3ccc(C)cc3)nn12	11.7%	–
CCOC(=O)c1ccccc1NC(=O)COC(=O)C(Cc1c[nH]c2ccccc12)NC(C)=O (stereo not drawn)	-1.4%	–
O=C(Nc1cccc(NC(=O)c2ccco2)c1)c1cnccn1	3.39%	–
Cc1noc(C)c1C(=O)Nc1ccccn1	-0.886%	–
Cc1ccc(S(=O)(=O)Nc2nc3ccccc3s2)cc1[N+](=O)[O-]	-15%	–
COc1ccc(NC(=O)c2ccc(OC)cc2)cc1	–	1.41 µM (active)
COc1cc([C@H](Cc2ccccc2)NC(C)=O)oc(=O)c1	3.07%	–
CC(=O)Nc1ccc(/C=C/C(=O)c2ccccc2)cc1	–	3.98 µM (active)
CCOc1ccc(/C(O)=C2\C(=O)C(=O)N(c3ccc(OC)cc3)C2c2ccccc2[N+](=O)[O-])cc1 (stereo not drawn)	–	0.398 µM (active)
Nn1c(SCC(=O)Nc2nccs2)nnc1-c1ccco1	-2.6%	–

SMILES	activation, negative = inhibition	Potency
CCCCn1nc(C(=O)Nc2cccc(C(=O)NC3CC3)c2)c2ccccc2c1=O	1.93%	–
Cc1c(C(=O)NNC(=O)c2ccncc2)oc2ccccc12	0.45%	–
CCOc1ccc(C(=O)CCC(=O)Nc2ccncc2)cc1	0.344%	–
Cn1c(S(=O)(=O)O)nc2ccccc21	0.212%	–
COc1ccccc1-c1nnc(SCC(=O)N2CC(C)CC(C)C2)o1 (stereo not drawn)	-1.74%	–
O=C(Nc1ccccc1-c1nc2ccccc2[nH]c1=O)c1cccs1	1.89%	–
C=C(C)CNc1cc(S(=O)(=O)N2CCOCC2)ccc1Oc1ccccc1	-9.64%	–
O=C(Cc1cccs1)NCc1cccc(C(F)(F)F)c1	–	2.51 µM (active)
Cc1ccc2c(c1)C1CN(C)CCC1N2S(=O)(=O)c1cccc(F)c1 (stereo not drawn)	-2.38%	–
CC(Sc1ncnc2c1cnn2-c1ccccc1)C(=O)Nc1ccc(N2CCOCC2)cc1 (stereo not drawn)	0.146%	–
O=C(Nc1ccccc1)c1ccc2c(c1)OCCCO2	–	0.562 µM (active)
O=C(Nc1ccccc1N1CCN(c2ccccc2)CC1)c1cccc(F)c1	-3.36%	–
COc1ccc(S(=O)(=O)N(C)C)cc1NC(=O)CSc1ncccn1	0.741%	–
O=C(CCc1ccccc1)Nc1ncc([N+](=O)[O-])s1	–	2.24 µM (active)
CCOC(=O)CCCNC(=O)COC(=O)/C=C/c1ccc2c(c1)OCO2	1.1%	–
Cc1nc2ccccc2cc1C(=O)N/N=C/c1ccc([N+](=O)[O-])cc1	-2.69%	–
O=C(NC1CCCCCC1)C1CCN(C(=O)c2ccc(Cl)cc2)CC1	-5.39%	–
Cc1cc(NC(=O)COc2ccccc2C#N)no1	–	3.55 µM (active)
CCC[C@H]1CCCC/C=C\CCCC(=O)OCCN1C(=O)OC(C)(C)C	-5.47%	–
COc1ccc(OC)c(-c2csc(-c3cccs3)n2)c1	5.35%	–
Cc1cccc(NC(=O)Nc2nnc(-c3ccccc3)o2)c1	-3.39%	–
Cc1ccc(-c2nn(-c3ccccc3)cc2C(=O)NC2CCC(O)CC2)cc1 (stereo not drawn)	14.2%	–

SMILES	activation, negative = inhibition	Potency
O=C(c1ccco1)N1CCN(C(=O)c2cc(-c3ccccc3F)no2)CC1	26.7%	–
CCOc1ccc(N/C=C/C(=O)c2cc(OC)c(OC)c(OC)c2)cc1	0.529%	–
CCOc1ccc(NC(=O)CN(C)C(=O)Cc2sc(C)nc2-c2ccc(F)cc2)cc1OCC	-1.33%	–
S=C(NNC(=S)NC1CC2C=CC1C2)NC1CC2C=CC1C2 (stereo not drawn)	6.58%	–
O=C(NNC(=O)c1ccc(-n2cncn2)c([N+](=O)[O-])c1)c1ccccc1	-1.36%	–
CCn1c(SCC(=O)Nc2ccc3c(c2)OCCO3)nnc1-c1ccncc1	-6.01%	–
COCCNc1nc2nonc2nc1N1CCCC1c1nccs1 (stereo not drawn)	-11.2%	–
O=C(CSC(=S)N1CCOCC1)c1cc(Br)cc(Br)c1O	6.93%	–
NC(=O)c1cc2ccccc2o/c1=N/NC(=O)c1cccc(F)c1	12.8%	–
O=C(NCCC1=CCCCC1)C1CCN(Cc2cnn(-c3ccccc3)c2-n2cccc2)CC1	-1.15%	–
CCCNC(=O)c1ccc(Cl)c(Cl)c1	-0.125%	–
Cc1cccc(C)c1NC(=O)CNC(=O)c1ccc2c(c1)OCCO2	1.78%	–
COC(=O)Cc1[nH]n(-c2nc3ccccc3s2)c(=O)c1C(C)=Nc1ccc(OC)cc1	-29.5%	–
Cc1cccc(OCCC(=O)Nc2ccccc2C(N)=O)c1	2.71%	–
Cc1ccc(Nc2nc(-c3ccc(O)cc3O)cs2)nc1	–	1.41 µM (active)
CSCCC(NC(=O)c1ccccc1)C(=O)N1CCCCCCC1 (stereo not drawn)	-7.23%	–
O=C(/C=C(O)/C=C/c1ccc(O)cc1)/C=C/c1ccc(O)cc1	-2.14%	–
Cc1cc(Cl)c2oc(C(=O)N3CCC(O)(c4ccccc4)CC3)c(C)c2c1	2.32%	–
CC(C)(C)OC(=O)NCCCCCNC(=O)c1nc[nH]c1C(=O)NCc1ccccc1	-5.73%	–
C=CC(=O)OCCOCCOCCOCCOC(=O)C=C	1.04%	–
